Results taken from the supplement of paper PMC6897291.

Experiments:
RIVA [1] = experiment: growth inhibition by drug plus 177Lu-lilotomab satetraxetan (1 - RLU/untreated control) (fraction); higher = stronger inhibition; details: 177Lu-lilotomab satetraxetan 0.5 ug/ml
Method in brief: (§1)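 Compound doses on the pre-printed Selleck Cambridge Cancer Compound library plates were 10/100 nM for RIVA cells and 10/1,000 nM for U-2932 cells, seeded at 3,000 cells/well. Before seeding, cells were washed after 18 h with or without a radiolabelled anti-CD37 antibody conjugate (~600 MBq/mg; 0.5 µg/ml RIVA, 1 µg/ml U-2932). Growth inhibition was derived from RealTime-Glo luminescence relative to untreated no-drug control wells. Readings were taken daily starting on day 3, each after 1 h at 37°C, and each well's RLU was divided by the mean of 48 such wells per plate and subtracted from 1.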

U-2932 [2] = experiment: growth inhibition by drug alone (1 - RLU/untreated control) (fraction); higher = stronger inhibition; details: 177Lu-lilotomab satetraxetan 0 ug/ml
Method in brief: as §1

RIVA [3] = experiment: as above; details: 177Lu-lilotomab satetraxetan 0 ug/ml
Method in brief: as §1

U-2932 [4] = experiment: growth inhibition by drug plus 177Lu-lilotomab satetraxetan (1 - RLU/untreated control) (fraction); higher = stronger inhibition; details: 177Lu-lilotomab satetraxetan 1 ug/ml
Method in brief: as §1

| Structure (SMILES) | growth inhibition by drug plus 177Lu-lilotomab satetraxetan (RIVA [1]; 100 nM, time (day): 5) | growth inhibition by drug plus 177Lu-lilotomab satetraxetan (RIVA [1]; 100 nM, time (day): 6) | growth inhibition by drug alone (U-2932 [2]; 10 nM, time (day): 3) | growth inhibition by drug alone (U-2932 [2]; 10 nM, time (day): 4) | growth inhibition by drug alone (U-2932 [2]; 10 nM, time (day): 5) | growth inhibition by drug alone (U-2932 [2]; 10 nM, time (day): 6) | growth inhibition by drug alone (U-2932 [2]; 1000 nM, time (day): 3) | growth inhibition by drug alone (U-2932 [2]; 1000 nM, time (day): 4) | growth inhibition by drug alone (U-2932 [2]; 1000 nM, time (day): 5) | growth inhibition by drug alone (U-2932 [2]; 1000 nM, time (day): 6) | growth inhibition by drug alone (RIVA [3]; 10 nM, time (day): 3) | growth inhibition by drug alone (RIVA [3]; 10 nM, time (day): 4) | growth inhibition by drug alone (RIVA [3]; 10 nM, time (day): 5) | growth inhibition by drug alone (RIVA [3]; 10 nM, time (day): 6) | growth inhibition by drug alone (RIVA [3]; 100 nM, time (day): 3) | growth inhibition by drug alone (RIVA [3]; 100 nM, time (day): 4) | growth inhibition by drug alone (RIVA [3]; 100 nM, time (day): 5) | growth inhibition by drug alone (RIVA [3]; 100 nM, time (day): 6) | growth inhibition by drug plus 177Lu-lilotomab satetraxetan (U-2932 [4]; 10 nM, time (day): 3) | growth inhibition by drug plus 177Lu-lilotomab satetraxetan (U-2932 [4]; 10 nM, time (day): 4) | growth inhibition by drug plus 177Lu-lilotomab satetraxetan (U-2932 [4]; 10 nM, time (day): 5) | growth inhibition by drug plus 177Lu-lilotomab satetraxetan (U-2932 [4]; 10 nM, time (day): 6) | growth inhibition by drug plus 177Lu-lilotomab satetraxetan (U-2932 [4]; 1000 nM, time (day): 3) | growth inhibition by drug plus 177Lu-lilotomab satetraxetan (U-2932 [4]; 1000 nM, time (day): 4) | growth inhibition by drug plus 177Lu-lilotomab satetraxetan (U-2932 [4]; 1000 nM, time (day): 5) | growth inhibition by drug plus 177Lu-lilotomab satetraxetan (U-2932 [4]; 1000 nM, time (day): 6) | growth inhibition by drug plus 177Lu-lilotomab satetraxetan (RIVA [1]; 10 nM, time (day): 3) | growth inhibition by drug plus 177Lu-lilotomab satetraxetan (RIVA [1]; 10 nM, time (day): 4) | growth inhibition by drug plus 177Lu-lilotomab satetraxetan (RIVA [1]; 10 nM, time (day): 5) | growth inhibition by drug plus 177Lu-lilotomab satetraxetan (RIVA [1]; 10 nM, time (day): 6) | growth inhibition by drug plus 177Lu-lilotomab satetraxetan (RIVA [1]; 100 nM, time (day): 3) | growth inhibition by drug plus 177Lu-lilotomab satetraxetan (RIVA [1]; 100 nM, time (day): 4) |
| --- | --- | --- | --- | --- | --- | --- | --- | --- | --- | --- | --- | --- | --- | --- | --- | --- | --- | --- | --- | --- | --- | --- | --- | --- | --- | --- | --- | --- | --- | --- | --- | --- |
| Cc1[nH]c(/C=C2\C(=O)Nc3ccc(S(=O)(=O)N(C)c4cccc(Cl)c4)cc32)c(C)c1C(=O)N1CCN(C)CC1 | 0.528 | 0.523 | – | – | – | – | – | – | – | – | – | – | – | – | – | – | – | – | – | – | – | – | – | – | – | – | – | – | – | – | – | – |
| CCN(CC)CCNC(=O)c1c(C)[nH]c(/C=C2\C(=O)Nc3ccc(F)cc32)c1C [Sunitinib Malate (Sutent)] | 0.387 | 0.364 | 0.0107 | 0.0161 | -0.0625 | -0.274 | -0.0117 | -0.00484 | -0.0741 | -0.207 | -0.117 | -0.163 | -0.216 | -0.511 | -0.295 | -0.315 | -0.325 | -0.492 | -0.0903 | -0.0528 | -0.026 | 0.0273 | -0.0792 | -0.017 | -0.0458 | -0.033 | 0.291 | 0.452 | 0.477 | 0.49 | 0.257 | 0.374 |
| CN(CCOc1ccc(CC2SC(=O)NC2=O)cc1)c1ccccn1 (stereo unspecified) [Rosiglitazone (Avandia)] | 0.532 | 0.523 | 0.068 | 0.0368 | -0.0298 | -0.117 | -0.0124 | 0.0197 | -0.0667 | -0.236 | -0.0381 | -0.0305 | -0.0979 | -0.42 | -0.131 | -0.086 | -0.0959 | -0.219 | -0.0122 | 0.00577 | 0.0405 | 0.0655 | -0.0752 | 0.0366 | 0.0101 | 0.078 | 0.409 | 0.548 | 0.564 | 0.587 | 0.382 | 0.504 |
| Cc1ccc(C(=O)N(CCCN)[C@@H](c2nc3cc(Cl)ccc3c(=O)n2Cc2ccccc2)C(C)C)cc1 | 0.971 | 0.979 | 0.446 | 0.424 | 0.379 | 0.372 | 0.959 | 0.968 | 0.972 | 0.977 | 0.202 | 0.194 | 0.075 | -0.26 | 0.918 | 0.931 | 0.939 | 0.943 | 0.393 | 0.409 | 0.426 | 0.465 | 0.965 | 0.973 | 0.98 | 0.984 | 0.652 | 0.647 | 0.659 | 0.655 | 0.94 | 0.962 |
| COc1cc2ncnc(-n3nc(-c4ccccn4)nc3N)c2cc1OC | 0.579 | 0.559 | 0.133 | 0.114 | 0.0839 | 0.0512 | 0.057 | 0.0631 | 0.00213 | -0.164 | -0.00526 | 0.0304 | -0.00529 | -0.18 | -0.0276 | -0.0495 | -0.074 | -0.143 | 0.0575 | 0.105 | 0.1 | 0.113 | -0.00115 | 0.0649 | 0.0622 | 0.0772 | 0.485 | 0.573 | 0.58 | 0.588 | 0.535 | 0.578 |
| Cn1cncc1[C@@](N)(c1ccc(Cl)cc1)c1ccc2c(c1)c(-c1cccc(Cl)c1)cc(=O)n2C [Tipifarnib (Zarnestra)] | 0.511 | 0.536 | 0.0908 | 0.0396 | 0.00741 | -0.0584 | 0.757 | 0.8 | 0.836 | 0.863 | -0.055 | -0.241 | -0.428 | -0.678 | -0.0203 | -0.124 | -0.267 | -0.517 | 0.0185 | 0.0674 | 0.106 | 0.1 | 0.777 | 0.805 | 0.847 | 0.882 | 0.37 | 0.421 | 0.452 | 0.489 | 0.482 | 0.521 |
| COc1ccc(CCN(C)CCCOc2ccc(S(=O)(=O)c3c(C(C)C)n(C)c4ccccc34)cc2)cc1OC | 0.542 | 0.544 | 0.0869 | 0.0667 | 0.0917 | -0.0299 | 0.0603 | 0.0699 | -0.0056 | -0.132 | 0.00966 | 0.000445 | -0.0789 | -0.342 | -0.377 | -0.25 | -0.308 | -0.545 | 0.0456 | 0.0938 | 0.156 | 0.171 | 0.135 | 0.145 | 0.18 | 0.298 | 0.605 | 0.642 | 0.664 | 0.661 | 0.48 | 0.536 |
| Cc1ccc(NC(=O)c2ccc(CN3CCN(C)CC3)cc2)cc1Nc1nccc(-c2cccnc2)n1 [Imatinib (Gleevec)] | 0.462 | 0.483 | 0.114 | 0.0795 | 0.0573 | -0.108 | -0.0113 | -0.0535 | -0.0116 | -0.0612 | -0.0508 | -0.0897 | -0.292 | -0.626 | -0.513 | -0.311 | -0.289 | -0.464 | -0.0306 | 0.0247 | 0.124 | 0.134 | -0.0872 | -0.0527 | 0.073 | 0.171 | 0.424 | 0.545 | 0.568 | 0.595 | 0.301 | 0.444 |
